From ChEMBL document CHEMBL3433997, “St. Jude Leishmania screening dataset” (2016) come the findings set out here.

What all share (assay type): functional
In assay [1] the target is Solute carrier family 2, facilitated glucose transporter member 1 (Homo sapiens) (UniProt P11166). The assay is described as follows: ST_JUDE_LEISH: Cytotoxicity at 2uM final concentration against transgenic Leishmania Mexicana promastigotes LmGLUT1 that are glucose transport deficient and complemented with the human glucose transporter GLUT1. Activity is measured by DNA content using SYBR green in vitro.
Sequence of Solute carrier family 2, facilitated glucose transporter member 1 (Homo sapiens) (P11166 whole entry): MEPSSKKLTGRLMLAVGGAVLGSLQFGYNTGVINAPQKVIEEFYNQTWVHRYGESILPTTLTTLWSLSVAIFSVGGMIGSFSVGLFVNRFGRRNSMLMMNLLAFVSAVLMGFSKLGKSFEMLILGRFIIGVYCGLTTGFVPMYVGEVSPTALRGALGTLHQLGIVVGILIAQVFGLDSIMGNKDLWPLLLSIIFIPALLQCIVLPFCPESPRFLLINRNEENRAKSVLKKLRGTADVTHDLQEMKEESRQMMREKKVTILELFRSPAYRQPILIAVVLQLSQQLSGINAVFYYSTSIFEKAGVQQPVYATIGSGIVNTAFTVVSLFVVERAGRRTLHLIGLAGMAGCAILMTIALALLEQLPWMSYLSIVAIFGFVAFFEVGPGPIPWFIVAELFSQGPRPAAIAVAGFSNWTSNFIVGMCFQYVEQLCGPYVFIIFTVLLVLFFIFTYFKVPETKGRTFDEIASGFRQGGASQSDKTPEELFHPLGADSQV

For assay [2], the target named is Hexose transporter 1 (Plasmodium falciparum) (UniProt O97467). The assay is described as follows: ST_JUDE_LEISH: Cytotoxicity at 2uM final concentration against transgenic Leishmania Mexicana promastigotes LmPfHT that are glucose transport deficient and complemented with the Plasmodium falciparum hexose transporter. Activity is measured by DNA content using SYBR green in vitro.

Assay [3] concerns the target Glucose transporter (Leishmania mexicana) (UniProt O61059). The experiment in a line: ST_JUDE_LEISH: Cytotoxicity at 2uM final concentration against transgenic Leishmania Mexicana promastigotes LmGT2 that are glucose transport deficient and complemented with the L. Mexicana glucose transporter 2. Activity is measured by DNA content using SYBR green in vitro.

In general, inhibition refers to the relative decrease from the control value, in per cent. As for `Cc1ccc2cc(NCCCCCCCCON3C(N)=NC(N)=NC34CCCCC4)ccc2n1`, the inhibition in assay [1] is 8.51%; in assay [2] it was 8.23%; in assay [3], 9.59%.
For `COc1ccc(CCNC(C)Cc2ccc(C(=O)Nc3ccc(CC(C)NCCc4cccc(Cl)c4)cc3)cc2)cc1` (configuration not stated), in that order: 3.92%, 13% and 0.32%.
For `CC1(C)NC(N)=NC(=N)N1OCCSc1ccc(Cl)c(Cl)c1`, in that order: 5.92%, 7.48% and 9.66%.
Regarding `CCOc1c(OC)ccc2c1CCN(CCN1CCC(CNC(=O)c3ccc(-c4ccc(C#N)cc4)cc3)CC1)C2`, the results for the inhibition in assay [1], in assay [2] and in assay [3] were -1.08%, -0.26% and 1.45%, respectively.
Taken in the same sequence, the figures for `OCC1CCN(Cc2cccc(-c3cccc(-c4nc5cc(C(F)(F)F)ccc5[nH]4)c3)c2)CC1` were 2.74%, 0.35% and 0.14%.
Regarding `COc1cc2c(cc1OC)CN(CCc1ccc(NC(=O)c3cc4cc(OC(F)(F)F)ccc4[nH]3)cc1)CC2`, the results for the inhibition in assay [1], in assay [2] and in assay [3] were 3.34%, 3.67% and 1.17%, respectively.
For `O=C(Nc1cccc(-c2ccc(-c3nc4ccccc4[nH]3)cc2)c1)Nc1ccc2c(c1)OCO2`, in that order: 1.14%, 1.8% and 0.06%.
With `O=C(O)c1ccc2nc(-c3ccccn3)c(-c3ccccn3)nc2c1`, the values for the inhibition in assay [1], in assay [2] and in assay [3] were -0.91%, -3.35% and -0.14%, respectively.
Taken in the same sequence, the figures for `CC(C)(C)c1ccc(-c2cc3c(ccc4nc(N)nc(N)c43)[nH]2)cc1` were 1.02%, 1.64% and -0.3%.
Taken in the same sequence, the figures for `N#Cc1ccc2c(c1)CCN(CCC1CCC(NC(=O)/C=C/c3ccc4ccccc4c3)CC1)CC2` (configuration not stated) were -0.35%, -1.71% and -1.14%.
As for `CCc1cn2c3c(cc(C(=O)N[C@@H](Cc4ccccc4)[C@H](O)CNCc4ccc(C)cc4)cc13)N(C)S(=O)(=O)CC2`, the results for the inhibition in assay [1], in assay [2] and in assay [3] were -0.24%, 1.57% and 0.38%, respectively.
For `O=C(NC1CCCCN(Cc2ccc3c(c2)OCCO3)C1)c1cc(-c2ccccc2F)cs1` (configuration not stated), in that order: 12.7%, 16.4% and 12.8%.
For `O=C(/C=C/c1ccc(Cl)c(Cl)c1)NCCCCCN1CCC(NC(=O)NC2CCCC2)CC1`, in that order: 1.11%, 1.93% and 0.26%.
Taken in the same sequence, the figures for `COc1ccc(NC(=O)Nc2ccc(-c3ccccc3)cc2)cc1Cn1cnc(N2CCCNCC2)cc1=O` were 3.65%, 2.02% and 4.94%.
For `N#Cc1ccc(-c2ccc(C(=O)NCCCCN3CCC(c4ccc5c(c4OCc4ccccn4)CCCC5)CC3)cc2)cc1`, the inhibition in assay [1] was -0.71%; in assay [2], 1.73%; in assay [3] it was 0.17%.
For `COc1ccc(CN2CCCN(Cc3cccc(C(=O)Nc4ccc(C(C)(C)C)cc4)c3)CC2)cc1`, in that order: 7.71%, 5.46% and 3.17%.
In the case of `COc1ccc(NCc2cccc(-c3cccc(CNCCc4ccccc4)c3)c2)cc1`, the inhibition was 0% in assay [1], 0.51% in assay [2] and -1.32% in assay [3].
Take `N#Cc1ccc(-c2nc(CO)c(C(=O)NCCCCN3CCC(c4ccc5c(c4OCC(N)=O)CCCC5)CC3)s2)cc1`: the inhibition was 1.02% in assay [1], -1.06% in assay [2] and 1.74% in assay [3].
Taken in the same sequence, the figures for `CC1(C)C(=O)Nc2ccc3c(c21)CC1SC(=O)NN=C31` (configuration not stated) were -0.91%, 0.11% and 0.01%.
Taken in the same sequence, the figures for `CCOc1c(Cl)cc(Cl)cc1CNCCCNc1nc2ccccc2[nH]1` were 1.3%, 6.95% and 4.33%.
Taken in the same sequence, the figures for `CCN(CC)CCN(CCCc1ccc(-c2ccc(C(F)(F)F)cc2)cc1)C(=O)Cn1c(CCc2cccc(F)c2F)nc(=O)c2c1CCC2` were -2.04%, -0.48% and 6.62%.
As for `CCCCOc1c(CCC)cc(Cc2cnc(N)nc2N)cc1CCC`, the inhibition in assay [1] was 7.57%; in assay [2], 3.82%; in assay [3], -0.35%.
Taken in the same sequence, the figures for `CC(=O)Nc1ncc(C(=O)Nc2cccc(-c3cccc(-c4nc5cccc(C)c5[nH]4)c3)c2)s1` were 3.02%, 2.86% and 2.45%.
Taken in the same sequence, the figures for `COc1cc(Cc2cnc(N)nc2N)cc(OCCCN2C(=O)c3ccccc3C2=O)c1OC` were 4.68%, 5.99% and 6.69%.
Taken in the same sequence, the figures for `CN1CCN(CCc2ccc3nc(-c4csc(Cc5cc(Cl)ccc5OCc5ccccc5)n4)[nH]c3c2)CC1` were 0.84%, 2.08% and -1.4%.
As for `COc1ccc2c(c1)CCCC2NCCCCNC(=O)c1ccc(NC(=O)c2ccc(Cl)cc2)cc1` (configuration not stated), the inhibition worked out at 1.92% in assay [1], 0.37% in assay [2] and 0.82% in assay [3].
For `COc1ccc2nccc([C@@H](O)CN3CCC(NCc4ccc5c(c4)NC(=O)CS5)CC3)c2n1`, in that order: 0.52%, 2.86% and -3.81%.
Taken in the same sequence, the figures for `CC(=O)Nc1nc(C(=O)Nc2cccc(-c3cccc(-c4nc5ccccc5[nH]4)c3)c2)cs1` were 12%, 15.6% and 6.57%.
As to `Cc1noc(C)c1-c1cccc(C(=O)NC2CCN(CCNC(=O)C(c3ccccc3)c3ccccc3)CC2)c1`, the inhibition worked out at 2.71% in assay [1], 1.09% in assay [2] and 1.64% in assay [3].
For `O=C(Nc1ccc(Cl)cc1)c1cc(Cl)ccc1NC(=O)C1(c2ccc(Cl)cc2)CCCC1`, in that order: -0.07%, 2.74% and 1.43%.
For `CN(C)S(=O)(=O)n1ncc2c3c(N)nc(N)nc3ccc21`, in that order: 0.68%, 1.22% and 0.96%.
Taken in the same sequence, the figures for `O=C(Nc1ccc(Cl)cc1)Nc1ccc(-c2ccc(-c3nc4ccccc4[nH]3)cc2)cc1` were 2.4%, 3.97% and 0.96%.
As to `COc1ccccc1C1CCN(C2CCC(NC(=O)/C=C/c3ccc4c(c3)OC(F)(F)O4)CC2)CC1` (configuration not stated), the inhibition in assay [1] was 4.33%; in assay [2] it was 4.26%; in assay [3] it was 1.28%.
Taken in the same sequence, the figures for `CC(C)NCC(O)Cn1c2ccc(Br)cc2c2cc(Br)ccc21` (configuration not stated) were 0.74%, 0.92% and 0.36%.
